Assay results: PubChem BioAssay (NCI)
Compounds without any hit were thinned out: in the full panel of roughly 83,000, 20% have a hit.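 The endpoint reported here, percent growth, reads 100 for growth as untreated, 0 for no net growth and -100 for all cells dead.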 Values without a mark were called inactive. Activity calls are given as the source filed them. The calls were made as follows: active = growth percent below 10; inactive = the rest.

Key:
Assay in all cases: NCI-60 one-dose screen, 48 h (100 = growth as untreated, 0 = no growth, -100 = all killed)
Conditions in all cases: 10 µM
SR leukemia = system: SR leukemia
RPMI-8226 leukemia = system: RPMI-8226 leukemia
OVCAR-8 ovarian = system: OVCAR-8 ovarian
OVCAR-5 ovarian = system: OVCAR-5 ovarian
OVCAR-4 ovarian = system: OVCAR-4 ovarian
SK-OV-3 ovarian = system: SK-OV-3 ovarian
IGROV1 ovarian = system: IGROV1 ovarian
OVCAR-3 ovarian = system: OVCAR-3 ovarian
HS 578T breast = system: HS 578T breast
NCI/ADR-RES ovarian = system: NCI/ADR-RES ovarian
T-47D breast = system: T-47D breast
BT-549 breast = system: BT-549 breast
MDA-MB-435 melanoma = system: MDA-MB-435 melanoma
SW-620 colon = system: SW-620 colon
MCF7 breast = system: MCF7 breast
HCT-116 colon = system: HCT-116 colon
HCC-2998 colon = system: HCC-2998 colon
KM12 colon = system: KM12 colon

SMILES	growth (SR leukemia)	growth (RPMI-8226 leukemia)	growth (OVCAR-8 ovarian)	growth (OVCAR-5 ovarian)	growth (OVCAR-4 ovarian)	growth (SK-OV-3 ovarian) [%]	growth (IGROV1 ovarian)	growth (OVCAR-3 ovarian)	growth (HS 578T breast) [%]	growth (NCI/ADR-RES ovarian)	growth (T-47D breast)	growth (BT-549 breast)	growth (MDA-MB-435 melanoma)	growth (SW-620 colon)	growth (MCF7 breast)	growth (HCT-116 colon)	growth (HCC-2998 colon)	growth (KM12 colon)
O=c1cc(CSc2nnc(-c3ccccc3)n2-c2ccc(F)cc2)c2ccc3ccccc3c2o1	88.5%	101%	93%	94%	99.2%	99.7	92.2%	97.5%	103	84.3%	76.7%	102%	112%	104%	99.5%	86.5%	86.9%	95.8%
CC(C)OP(=O)(O)c1ncc(-c2ccc(C(F)(F)F)cc2)c(NC2CCCCCC2)n1	86.3%	8.81% (active)	52.3%	84.6%	52%	85.2	62.4%	12.1%	81.7	97.5%	41.7%	86.6%	62.7%	54.7%	51.1%	53.1%	89.8%	48%
CCc1ccc(Nc2cc(C)nc3nc(C)nn23)cc1	-20.9% (active)	-35.2% (active)	-69.2% (active)	26.4%	-13.1% (active)	38.3	32.8%	-92.2% (active)	50.8	-29.5% (active)	-68.3% (active)	40.7%	-97.2% (active)	-68.9% (active)	-92% (active)	-90.7% (active)	-69.8% (active)	3.49% (active)
COc1ccc(C(=O)/C=C/c2cc(-c3ccc4c(c3)OCO4)n[nH]2)cc1OC	-5.36% (active)	4.4% (active)	47.4%	75.9%	59.9%	93.3	44.1%	36.6%	79.3	57.8%	43.8%	41.4%	73.5%	36.4%	27.2%	18.4%	91.3%	54.1%
O=[N+]([O-])c1ccc(S(=O)(=O)OCCCCOS(=O)(=O)c2ccc([N+](=O)[O-])cc2)cc1	100%	106%	108%	103%	108%	115	115%	105%	105	98.9%	100%	106%	95.1%	102%	95.9%	108%	100%	107%
C#CCn1c(-c2cccc(OCCCCl)c2)nc2c1c(=O)n(C)c(=O)n2C	43.6%	10.5%	54.8%	98.9%	57%	93.7	73.9%	58.1%	99	66.1%	18%	13.8%	78.9%	95%	84.7%	51.9%	104%	56.5%
CCCCCCCCCCSC(=N)N (tested in a mixture with another compound)	-26.7% (active)	38%	81.6%	101%	90%	85.9	68%	76.1%	81.9	82.5%	28%	75%	79.6%	38.6%	36.6%	55.6%	-57.9% (active)	45.3%
O=[N+]([O-])c1ccc(Br)o1	108%	106%	108%	95.4%	122%	104	101%	111%	113	99.5%	91.3%	97%	109%	109%	95.7%	101%	95%	99.1%
CCOC(=O)C(CCC1=NC(C)(C)CC(C)O1)C(=O)OCC (stereo unspecified)	68.6%	111%	85.5%	62.5%	90.6%	101	96.2%	107%	95.3	83%	102%	88.9%	104%	56.7%	72.8%	46%	98.8%	94.4%
O=C(COc1ccc(-c2nc3ccccc3[nH]2)cc1)N=Nc1c(O)[nH]c2ccccc12	1.13% (active)	71.5%	78.4%	116%	15.5%	105	99.5%	62.5%	103	108%	59%	106%	69.8%	85.6%	42.5%	40.9%	109%	58.2%
COc1ccc(-c2cc(=O)n(-c3nc4ccccc4[nH]3)[nH]2)cc1OC	48.6%	81.4%	64.8%	93.1%	93.8%	87.2	70.6%	90.1%	48.2	20.1%	94.5%	76.2%	50.6%	77.8%	74.4%	74.6%	102%	105%
Nc1ccc2c(c1)Cc1cc(N)c(Cl)cc1-2	88.8%	96.8%	97.9%	112%	84%	113	98.2%	124%	89.8	107%	54.3%	90.3%	94.3%	108%	42.6%	100%	103%	108%
O=NN(CCCl)C(=O)NCc1ccc(-c2ccc(CNC(=O)N(CCCl)N=O)cc2)cc1	-5.09% (active)	93.5%	94%	115%	114%	95.8	66.6%	115%	116	100%	101%	86.6%	91.3%	89.5%	96.1%	89.2%	101%	98.9%
Cc1nc2scc(-c3ccc(Cl)cc3)n2c(=O)c1CCN1CCOCC1	81.4%	93.5%	104%	116%	95.1%	94.1	79.2%	104%	106	108%	76.6%	103%	95.8%	105%	90.2%	105%	106%	107%
COc1ccc(C(=O)/C=C/c2cc(-c3ccc(OC)c(OC)c3)n[nH]2)cc1OC	4.7% (active)	-45.9% (active)	-22.8% (active)	-8.32% (active)	-38.9% (active)	41.2	-32.7% (active)	-42% (active)	46.6	4.63% (active)	-7.46% (active)	-60.1% (active)	-33.1% (active)	-48.8% (active)	4.18% (active)	-89.2% (active)	-85.8% (active)	-74.1% (active)
COc1cc(-c2nc(-c3nnc(-c4cccnc4)o3)c3ccccn23)cc(OC)c1OC	104%	60.9%	73.8%	110%	123%	108	103%	129%	103	82.2%	100%	97.7%	99.2%	92.8%	107%	96.8%	99.9%	100%
CCN(CC)CC(O)Cc1ccc(OC)cc1 (stereo unspecified)	104%	108%	110%	106%	113%	114	122%	125%	107	113%	104%	121%	102%	114%	111%	111%	111%	116%
